Screening data: PubChem BioAssay, Broad Institute
ERp5 block – inhibitors of ERp5-driven insulin aggregation, primary screen, biochemical, turbidity, absorbance 650 nm, single point | hit rate 0.05% among 350,000 | 90 min | Protein disulfide-isomerase A6 (Homo sapiens), Q15084 | inhibition, % at 9.99 µM;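 active = mean replicate inhibition above about 25%, with every replicate also reaching it, limit read from the data, passing the limit was not always enough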
Target sequence (Q15084 whole entry, looked up): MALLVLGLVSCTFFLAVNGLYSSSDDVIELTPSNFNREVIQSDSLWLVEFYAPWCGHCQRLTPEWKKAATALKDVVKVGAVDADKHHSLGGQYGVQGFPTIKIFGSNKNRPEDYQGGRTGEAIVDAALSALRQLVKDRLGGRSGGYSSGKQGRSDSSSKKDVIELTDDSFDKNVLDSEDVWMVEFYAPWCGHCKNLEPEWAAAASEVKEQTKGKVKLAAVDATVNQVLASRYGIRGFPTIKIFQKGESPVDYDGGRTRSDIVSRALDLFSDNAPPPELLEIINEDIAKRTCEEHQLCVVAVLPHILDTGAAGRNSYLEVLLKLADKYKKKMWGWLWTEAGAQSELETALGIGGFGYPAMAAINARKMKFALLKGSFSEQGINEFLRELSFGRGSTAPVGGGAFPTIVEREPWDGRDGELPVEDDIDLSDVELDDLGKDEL
AI-2 QS modul – Vibrio harveyi AI-2 quorum sensing modulators, primary screen, JMH597 strain, luminescence/OD600 ratio | activity change, % at 7.5 µM | Vibrio harveyi JMH597 AI-2 luminescence/OD600 ratio, 9 h; active compounds read low; strain lacks LuxN and CqsS sensors; 0 = neutral-control median | hit rate 0.4% among 300,000; in the data active = activity change below about -75%, passing the limit was not always enough;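 also: luminescence divided by OD600 gain over 9 h not by final OD600 alone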
Vif inh – HIV Vif self-association inhibitors, primary screen, imaging, HEK293T, single point; hit rate 0.35% among 340,000; inhibition, % at 7.49 µM; HEK293T cells, Vif self-association by quenched fluorescence, 24 h; in the data active = inhibition above about 50%, passing the limit was not always enough
PvdQ acylase – P. aeruginosa PvdQ acylase inhibitors, primary screen, biochemical, fluorescence, plate reader and imaging, single point; PvdQ acylase [Pseudomonas aeruginosa LESB58]; purified PvdQ acylase; inhibition, % at 10 µM; hit rate 0.063% among 340,000; in the data active = inhibition above about 30%, passing the limit was not always enough;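 also: 0% = vehicle neutral wells and 100% = reference inhibitor wells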
PDI inh – inhibitors of human PDI, primary screen, biochemical, turbidity, single point, plate reader | inhibition, % at 10 µM | PDI insulin aggregation turbidity, A650, 90 min | Protein disulfide-isomerase (Homo sapiens), P07237 | hit rate 0.052% among 350,000;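 active = mean inhibition across replicates of 30% or more, whatever share of single replicates reach that level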
The depositor's hits bear a star; ? = inconclusive; . = no result shown; + = active, no number. Compounds with a hit are over-represented: about 0.64% of the library has one in this group of screens.

SMILES	ERp5 block	AI-2 QS modul	Vif inh	PvdQ acylase	PDI inh
O=C(C[C@@H]1CC[C@H](NC(=O)Nc2cc(F)ccc2F)[C@@H](CO)O1)Nc1ccccc1	6	.	.	.	.
COC(=O)[C@]1(C)N[C@H](CN(C)S(=O)(=O)c2ccc(OC(F)(F)F)cc2)[C@@H]2C(=O)N(C)C(=O)[C@@H]21	34*	.	0	-17	-3
CCCCC(=O)OCC(=O)c1cc(C)n(-c2c(C)n(C)n(-c3ccccc3)c2=O)c1C	-8	21	50*	-14	6
O=C1COc2ccc(S(=O)(=O)N3CCCC3)cc2N1	3	30	?	-14	5
CC(C)CC#Cc1ccc([C@@H]2[C@H]3CN(C(=O)NC4CCCCC4)CC(=O)N3[C@H]2CO)cc1	-3	.	.	.	.
COc1ccc(S(=O)(=O)Nc2ccc3c(c2)C(=O)N([C@H](C)CO)C[C@H](C)[C@H](CN(C)Cc2ccc4c(c2)OCO4)O3)cc1	-1	.	.	.	.
Cc1cc(Br)cc(Br)c1OCC(=O)NNC(=O)CCC(=O)NCc1ccccc1	27*	27	1	-25	-5
C[C@H](CO)N1C[C@H](C)[C@@H](CN(C)S(=O)(=O)c2cn(C)cn2)Oc2ccc(NC(=O)c3ccncc3)cc2CC1=O	65*	.	.	.	.
C[C@@H]1O[C@@H](O[C@H]2[C@H](O)[C@@H](O)[C@H](Oc3c(-c4ccc(O)cc4)oc4cc(O)cc(O)c4c3=O)O[C@@H]2CO)[C@H](O)[C@H](O)[C@H]1O	3	.	0	7	55*
O=C(C1CCCCC1)N1CC[C@@H]2[C@H]1c1cc(Br)ccc1N[C@@H]2CO	3	.	.	.	.
C[C@@H]1CN([C@H](C)CO)C(=O)c2cc(-c3cccc(C(=O)N(C)C)c3)cnc2O[C@H]1CN(C)S(=O)(=O)c1ccccc1	0	.	.	.	.
CCn1c(O)c(/C=C2\C=Nc3ccccc32)sc1=Nc1ccccc1	-4	4	-3	3	-3
COc1ccc2c3c(n(C)c2c1)[C@H](CO)N(C(=O)CC1CC1)CC31CN(Cc2ccccc2)C1	-6	.	.	.	.
C#CCOCCOCCOCCNc1nc(N2CCN(C(=O)CCCCCCCCCCNC(=O)[C@H]([C@@H](C)CC)n3cc(CCCCCN)nn3)CC2)nc(N2CCN(C(=O)CCCCCCCCCCNC(=O)[C@H]([C@@H](C)CC)n3cc(CCCCN=C(N)N)nn3)CC2)n1	.	.	+	10	11
CCOC(=O)c1cc2c(s1)-c1c(C)cccc1OC2	-3	12	-5	68*	.
COn1c(=O)c(-c2ccccc2)[n+]([O-])c2ccccc21	5	5	51*	-1	-6
COc1ccc(S(=O)(=O)Nc2cc3c(C(C)=O)c(C)oc3c3ccccc23)cc1	.	30	102*	-5	-7
Cc1cc(C)c2nc3sc(C(=O)N4CCOCC4)c(N)c3cc2c1	-1	7	67*	3	8
CC(=O)/C=C/n1c(=S)oc2ccccc21	-1	-96*	.	.	.
CCC(=O)N1C[C@H](C)[C@H](OC)CN(C)C(=O)c2cc(NC(=O)c3ccc(F)cc3)ccc2OC[C@@H]1C	0	.	.	.	.
CCN1/C(=C/C(C)=C/c2sc3ccccc3[n+]2CC)Sc2ccccc21	1	-170*	-6	-7	6
Cc1ccc(C)c(CSc2nnc(-c3cccnc3)o2)c1	.	-80*	-6	3	-6
CCCC(=O)N1CCC2(CC1)CN(C(=O)COC)[C@@H](CO)c1c2c2ccc(OC)cc2n1C	6	.	.	.	.
Cc1ccc(C2(C)NC(=O)N(CC(=O)NNC(=O)c3cc(C)oc3C)C2=O)cc1 (stereo not given)	0	-79*	23	4	-6
O=C(NC1CCCC1)c1cccc(Cl)c1	13	39	-3	70*	1
SMILES	ERp5 block	AI-2 QS modul	Vif inh	PvdQ acylase	PDI inh
Brc1cccc(OCCSc2ncccn2)c1	?	-82*	3	2	-5
O=c1cc(-c2ccc(Cl)c(Cl)c2)[nH][nH]1	.	20	-3	2	19
CN1C(=O)c2cc(NC(=O)Cc3ccccc3)ccc2OC[C@H]2O[C@H](CC(=O)NCC3CC3)CC[C@H]21	-5	.	.	.	.
C[C@@H]1CN([C@H](C)CO)C(=O)c2cc(NS(=O)(=O)c3ccc(Cl)cc3)ccc2O[C@@H](C)CCCCO[C@@H]1CN(C)C(=O)CCC(F)(F)F	-4	.	.	.	.
Cn1c(=O)c2c(nc(NCCNC(=O)c3ccco3)n2Cc2ccc(Cl)cc2Cl)n(C)c1=O	.	-17	.	15	4
COc1ccc(-c2nc(-c3ccccn3)ncc2S(C)(=O)=O)cc1	7	29	-2	-4	-5
